Laboratory results: PubChem BioAssay AID1159580 (chemical genetic matrix, 2015)
“And” between values parts separate entries of the source, which are not always exact repeats. Equal values may be shown once. The campaign covered roughly 5,500 compounds. About 2,000 (36%) were called active. Another 18% or so got no clear call; they are omitted. Cut-off read from the data, not from the text of the source: active = normalized growth mostly below about 0.91 (no sharp cut-off); inconclusive = no clear call, values can overlap the other calls; inactive = mostly above about 0.92. The list shows a part of the results.

Test: chemical genetic growth profiling, strain panel (AID 1159580);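 note: tested at 20 µM; growth read once vehicle control cultures reached saturation at 30 °C; 1 = growth at the plate median or of vehicle wells; lower values mean less growth of the strain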
Details: S. cerevisiae deletion strains, growth OD

Measured: normalized growth

COc1cc2ccc(=O)oc2cc1O
inactive: locus YAL013W, strain DEP1, active compounds read low 1.03 | locus YAL021C, strain ccr4, active compounds read low 0.958 | locus YAL026C, strain drs2, active compounds read low 0.968 | locus YAL030W, strain snc1, active compounds read low 0.977 | locus YBL061C, strain skt5, active compounds read low 0.965 | locus YBR009C, strain hhf1, active compounds read low 1.01 | locus YBR021W, strain FUR4, active compounds read low 0.985 | locus YBR023C, strain chs3, active compounds read low 0.958 | locus YBR171W, strain sec66, active compounds read low 0.984 | locus YBR229C, strain ROT2, active compounds read low 0.946 | locus YBR231C, strain swc5, active compounds read low 0.966 | locus YBR279W, strain paf1, active compounds read low 0.96 | locus YCL011C, strain gbp2, active compounds read low 0.946 | locus YCL016C, strain dcc1, active compounds read low 0.94 | locus YCL029C, strain bik1, active compounds read low 0.979 | locus YCL069W, strain vba3, active compounds read low 0.98 | locus YCR088W, strain abp1, active compounds read low 0.985 | locus YDL005C, strain med2, active compounds read low 0.992 | locus YDL035C, strain GPR1, active compounds read low 0.97 | locus YDL040C, strain nat1, active compounds read low 0.973 | locus YDL074C, strain BRE1, active compounds read low 1.04 | locus YDL101C, strain DUN1, active compounds read low 0.999 | locus YDL185W, strain tfp1, active compounds read low 0.974 | locus YDL192W, strain arf1, active compounds read low 1 | locus YDR001C, strain nth1, active compounds read low 0.976 | locus YDR069C, strain doa4, active compounds read low 0.995 | locus YDR101C, strain arx1, active compounds read low 0.987 | locus YDR137W, strain rgp1, active compounds read low 1 | locus YDR150W, strain NUM1, active compounds read low 1 | locus YDR159W, strain sac3, active compounds read low 0.941 | locus YDR162C, strain NBP2, active compounds read low 0.953 | locus YDR195W, strain ref2 0.994 | locus YDR297W, strain sur2, active compounds read low 0.99 | locus YDR318W, strain mcm21, active compounds read low 0.992 | locus YDR334W, strain swr1, active compounds read low 0.959 | locus YDR335W, strain msn5, active compounds read low 0.96 | locus YDR388W, active compounds read low 1 | locus YDR392W, strain spt3, active compounds read low 0.883 | locus YDR502C, strain sam2, active compounds read low 0.999 | locus YEL003W, strain gim4, active compounds read low 0.987 | locus YEL037C, strain rad23, active compounds read low 0.974 | locus YEL061C, strain CIN8 (second series), active compounds read low 0.977 | locus YEL061C, strain CIN8, active compounds read low 0.987 | locus YER015W, strain faa2, active compounds read low 0.967 | locus YER016W, strain bim1, active compounds read low 0.949 | locus YER110C, active compounds read low 1.01 | locus YER111C, strain swi4, active compounds read low 0.967 | locus YER155C, strain BEM2 (second series), active compounds read low 1.01 | locus YER155C, strain BEM2, active compounds read low 1 | locus YER167W, strain BCK2, active compounds read low 0.984 | locus YFR010W, strain ubp6, active compounds read low 0.996 | locus YGL078C, strain dbp3, active compounds read low 1 | locus YGL086W, strain mad1, active compounds read low 0.998 | locus YGL167C, strain pmr1, active compounds read low 0.978 | locus YGL173C, strain kem1, active compounds read low 1.02 | locus YGL227W, strain vid30, active compounds read low 0.975 | locus YGL240W, strain doc1, active compounds read low 1 | locus YGL248W, strain PDE1, active compounds read low 0.998 | locus YGL253W, strain hxk2, active compounds read low 0.939 | locus YGR078C, strain PAC10, active compounds read low 1.02 | locus YGR135W, strain pre9, active compounds read low 1 | locus YGR252W, strain gcn5, active compounds read low 1 | locus YHR013C, strain ard1, active compounds read low 0.916 | locus YHR027C, strain rpn1, active compounds read low 0.968 | locus YHR030C, strain SLT2, active compounds read low 0.987 and 0.966 | locus YHR079C, strain IRE1 (second series), active compounds read low 1.01 | locus YHR079C, strain IRE1, active compounds read low 0.976 | locus YHR094C, strain hxt1, active compounds read low 0.992 | locus YHR129C, strain ARP1, active compounds read low 0.994 | locus YHR142W, strain chs7, active compounds read low 0.914 | locus YHR200W, strain rpn10, active compounds read low 0.991 | locus YIL066C, strain RNR3, active compounds read low 0.935 | locus YIL073C, strain SPO22, active compounds read low 1.01 | locus YIL125W, strain kgd1, active compounds read low 1 | locus YIR030C, strain dcg1, active compounds read low 0.996 | locus YJL092W, strain hpr5, active compounds read low 0.968 | locus YJL095W, strain BCK1 (second series), active compounds read low 0.987 | locus YJL095W, strain BCK1, active compounds read low 1.02 and 1.01 | locus YJL115W, strain asf1, active compounds read low 0.952 | locus YJL129C, strain trk1, active compounds read low 0.929 | locus YJL134W, strain LCB3, active compounds read low 0.982 | locus YJL154C, strain vps35, active compounds read low 0.973 | locus YJL164C, strain tpk1, active compounds read low 0.979 | locus YJL166W, strain qcr8, active compounds read low 1 | locus YJL168C, strain set2, active compounds read low 0.995 | locus YJL187C, strain SWE1 (second series), active compounds read low 1.03 | locus YJR043C, strain POL32, active compounds read low 0.954 | locus YJR066W, strain TOR1, active compounds read low 0.929 | locus YKL009W, strain mrt4, active compounds read low 1 | locus YKL068W, active compounds read low 0.992 | locus YKL085W, strain MDH1 (second series), active compounds read low 0.995 | locus YKL085W, strain MDH1, active compounds read low 0.995 | locus YKL160W, strain elf1, active compounds read low 0.931 | locus YKR001C, strain vps1, active compounds read low 0.987 | locus YKR026C, strain gcn3, active compounds read low 0.983 | locus YKR091W, strain srl3, active compounds read low 0.963 | locus YLL001W, strain dnm1, active compounds read low 1 | locus YLL026W, active compounds read low 0.971 | locus YLL041C, strain sdh2, active compounds read low 0.999 | locus YLR027C, strain aat2, active compounds read low 0.989 | locus YLR039C, strain RIC1, active compounds read low 0.971 | locus YLR058C, strain SHM2, active compounds read low 0.988 | locus YLR102C, strain apc9, active compounds read low 1 | locus YLR113W, strain HOG1, active compounds read low 1.04 | locus YLR221C, strain rsa3, active compounds read low 1.03 | locus YLR258W, strain gsy2, active compounds read low 0.95 | locus YLR262C, strain YPT6 (second series), active compounds read low 0.982 | locus YLR262C, strain YPT6, active compounds read low 0.969 | locus YLR268W, strain sec22, active compounds read low 1.01 | locus YLR320W, strain mms22, active compounds read low 1.01 | locus YLR330W, strain CHS5, active compounds read low 0.988 | locus YLR342W, strain FKS1 (second series), active compounds read low 0.988 | locus YLR342W, strain FKS1, active compounds read low 0.973 | locus YLR357W, strain rsc2, active compounds read low 0.947 | locus YLR370C, strain arc18, active compounds read low 0.964 | locus YLR371W, strain rom2, active compounds read low 0.994 | locus YLR384C, strain iki3, active compounds read low 0.941 | locus YLR418C, strain cdc73, active compounds read low 1 | locus YML016C, strain PPZ1, active compounds read low 0.986 | locus YML032C, strain rad52, active compounds read low 0.986 | locus YML120C, strain ndi1, active compounds read low 1 | locus YML124C, strain tub3, active compounds read low 1.01 | locus YMR058W, strain fet3, active compounds read low 0.971 | locus YMR078C, strain ctf18, active compounds read low 1 | locus YMR125W, strain sto1, active compounds read low 0.97 | locus YMR129W, active compounds read low 0.976 | locus YMR205C, strain PFK2, active compounds read low 1 | locus YMR223W, strain ubp8, active compounds read low 0.997 | locus YMR231W, strain pep5, active compounds read low 0.992 | locus YMR307W, strain GAS1, active compounds read low 0.904 | locus YNL067W, strain RPL9B, active compounds read low 1.06 | locus YNL071W, strain lat1, active compounds read low 0.986 | locus YNL183C, strain NPR1, active compounds read low 0.975 | locus YNL209W, strain ssb2, active compounds read low 0.968 | locus YNL233W, strain BNI4, active compounds read low 1.07 | locus YNL248C, strain rpa49, active compounds read low 0.903 | locus YNL250W, strain rad50, active compounds read low 1.01 | locus YNL271C, strain bni1, active compounds read low 0.994 | locus YNL298W, strain CLA4, active compounds read low 0.994 | locus YNL307C, strain MCK1, active compounds read low 1 | locus YNL322C, strain KRE1 (second series), active compounds read low 0.948 | locus YNR049C, strain mso1, active compounds read low 0.955 | locus YNR052C, strain pop2, active compounds read low 1.03 | locus YOL012C, strain htz1 0.802 | locus YOL147C, strain pex11, active compounds read low 0.999 | locus YOR001W, strain rrp6, active compounds read low 1.03 | locus YOR061W, strain CKA2, active compounds read low 0.975 | locus YOR069W, strain VPS5, active compounds read low 0.987 | locus YOR070C, strain gyp1, active compounds read low 0.975 | locus YOR080W, strain dia2, active compounds read low 0.967 | locus YOR083W, strain WHI5, active compounds read low 0.896 | locus YOR106W, strain vam3, active compounds read low 0.923 | locus YOR136W, strain idh2, active compounds read low 0.998 | locus YOR144C, strain elg1, active compounds read low 1 | locus YOR184W, strain ser1, active compounds read low 0.995 | locus YOR231W, strain MKK1, active compounds read low 0.976 | locus YOR265W, strain rbl2, active compounds read low 0.97 | locus YOR270C, strain vph1, active compounds read low 0.923 | locus YOR290C, strain snf2, active compounds read low 0.929 | locus YOR316C, strain cot1, active compounds read low 0.994 | locus YPL051W, strain arl3, active compounds read low 0.963 | locus YPL078C, strain atp4, active compounds read low 0.939 | locus YPL106C, strain sse1, active compounds read low 0.899 | locus YPL240C, strain hsp82, active compounds read low 0.987 | locus YPL241C, strain CIN2, active compounds read low 0.997 | locus YPL256C, strain CLN2, active compounds read low 1.01 | locus YPR119W, strain clb2, active compounds read low 0.995 | locus YPR141C, strain kar3, active compounds read low 0.989 | locus YPR163C, strain tif3, active compounds read low 0.989 | locus YPR167C, strain met16, active compounds read low 0.997 | strain wtn01, active compounds read low 1.01
